This note sets out measurements from PubChem BioAssay.

The nature of experiment [1]: compounds interfering with TAMRA-BSA probe, counter-screen for TCR-CD3 interaction inhibitor project, biochemical, fluorescence, TAMRA-labeled BSA (AID 652035; in the data active means inhibition above about 23%;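 further: 0% = buffer low control and 100% = reference high control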). Particulars: TAMRA-labeled BSA probe fluorescence counterscreen; at 9.4 µM; active compounds read high. (A counterscreen serves to expose hits that act by an unwanted route or on another target.)
Experiment [2] concerns T-cell receptor (TCR)-CD3 interaction, human. The experiment is described as follows: TCR-CD3 interaction inhibitors, retest, confirmation, biochemical, fluorescence, TAMRA-labeled TCR probe (AID 652036; in the data active means inhibition above about 19%). Particulars: TAMRA-labeled TCR probe fluorescence binding assay; at 9.4 µM; active compounds read high.
Experiment [3] can be described thus: Gal4-VP16 luciferase reporter inhibitors, counter-screen for COUP-TFII antagonist project, cell-based, luminescence, HEK293 (AID 687007; in the data active means inhibition above about 13%). Particulars: at 8.5 µM, active compounds read high. (In general: Reporter assays use an easily measured gene product as a stand-in for the process of interest.)
The target of experiment [4] is COUP transcription factor 2 (Homo sapiens) (UniProt P24468). The experiment in a line: NR2F2 transcriptional activity inhibitors, confirmation, cell-based, luciferase reporter, HEK293, triplicate (AID 687008;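 active means mean inhibition over three repeats above a set limit taken from the earlier primary screen, cut at about 38% in these data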;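 further: 100% = cells given the luciferase reporter alone without the COUP-TF2 vector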). Particulars: HEK293 NGFI-A luciferase reporter, luminescence; at 8.5 µM; active compounds read high.
COUP transcription factor 2 (Homo sapiens), sequence (P24468 whole entry, looked up): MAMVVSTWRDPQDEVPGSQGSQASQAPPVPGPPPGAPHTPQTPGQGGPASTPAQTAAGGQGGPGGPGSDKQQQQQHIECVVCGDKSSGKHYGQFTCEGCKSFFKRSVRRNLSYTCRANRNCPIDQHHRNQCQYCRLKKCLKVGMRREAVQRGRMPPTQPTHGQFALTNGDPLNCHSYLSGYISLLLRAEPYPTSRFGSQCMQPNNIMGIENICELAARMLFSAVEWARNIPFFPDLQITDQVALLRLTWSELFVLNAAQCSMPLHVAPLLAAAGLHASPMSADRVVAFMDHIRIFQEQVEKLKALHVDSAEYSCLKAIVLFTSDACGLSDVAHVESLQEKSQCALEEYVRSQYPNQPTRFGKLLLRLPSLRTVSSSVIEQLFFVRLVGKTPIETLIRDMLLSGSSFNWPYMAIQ
The target of experiment [5] is (Lyso)-N-acylphosphatidylethanolamine lipase (Mus musculus) (UniProt Q8VD66). The experiment in a line: ABHD4 inhibitors, retest, confirmation, biochemical, fluorescence polarization, mouse (AID 720658;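 active means mean inhibition across replicates above the hit cutoff set in the primary screen, cut at about 30% in these data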;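 further: 0% = wild-type ABHD4 with DMSO and 100% = catalytically dead S159A mutant with DMSO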). Particulars: purified mABHD4, FP-Rh probe fluorescence polarization; at 8.92 µM; active compounds read high. Background: Polarisation of emitted light reports the rotation of a fluorescent probe.
(Lyso)-N-acylphosphatidylethanolamine lipase (Mus musculus), sequence (Q8VD66 whole entry, looked up): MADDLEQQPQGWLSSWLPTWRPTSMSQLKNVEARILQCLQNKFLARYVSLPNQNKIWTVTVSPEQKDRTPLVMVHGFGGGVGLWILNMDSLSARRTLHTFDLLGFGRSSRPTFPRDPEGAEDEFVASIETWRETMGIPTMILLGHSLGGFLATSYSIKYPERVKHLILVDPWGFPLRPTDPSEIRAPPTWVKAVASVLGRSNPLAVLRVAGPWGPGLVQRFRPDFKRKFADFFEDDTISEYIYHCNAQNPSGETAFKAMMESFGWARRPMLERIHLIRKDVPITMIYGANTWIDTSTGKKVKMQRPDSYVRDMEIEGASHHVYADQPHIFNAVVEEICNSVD

Experiment [6] has as its system DAF-12 nuclear receptor (Heterodera glycines), GAL4-LBD fusion. The experiment is described as follows: H. glycines DAF-12 receptor agonists, confirmation, cell-based, luminescence, HEK293, GAL4-LBD fusion (AID 743050;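 active means mean activation over triplicate wells above the hit cutoff derived from the earlier primary screen, cut at about 11% in these data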;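 further: 0% = DMSO low control and 100% = 2 mM sodium butyrate high control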). To be noted: HEK293 GAL4-hgDAF12 luciferase reporter, agonist mode; at 6.8 µM; active compounds read high; percent of butyrate response.
Experiment [7] concerns the target Oxysterols receptor LXR-beta (Homo sapiens) (UniProt P55055). The experiment is described as follows: LXR agonists, Gal4 luciferase reporter, confirmation, counter-screen for hgDAF-12 agonist project, cell-based, luminescence, HEK293, H. glycines campaign (AID 743051;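 active means mean activation of the triplicate above a set limit carried over from the primary screen, none filed active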). Particulars: 24 h, at 6.8 µM, active compounds read high.
Experiment [8] shares this target. The experiment in a line: LXR agonists, Gal4 luciferase reporter, confirmation, counter-screen for hcDAF-12 agonist project, cell-based, luminescence, HEK293, H. contortus campaign (AID 743027). To be noted: HEK293 Gal4-LXR tk-luc reporter, 24 h, at 6.8 µM, active compounds read high, normalized: DMSO 0%, positive control 100%.
The test system of experiment [9] is Nuclear hormone receptor DAF-12 (Haemonchus contortus). The experiment is described as follows: H. contortus DAF-12 receptor agonists, confirmation, cell-based, luminescence, HEK293, lit1-tk-luc, triplicate (AID 743032;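 active means mean activation across triplicate tests above the threshold derived from the earlier primary screen, cut at about 5.5% in these data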;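 further: 0% = DMSO only wells and 100% = 3 µM Δ7-dafachronic acid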). Particulars: HEK293 hcDAF-12 lit1-tk-luc reporter, at 6.8 µM, active compounds read high, % of Δ7-dafachronic acid response.

By inhibition is commonly meant the change of the read-out against control, counted positive when it falls.

The other results are listed elsewhere or left out. Unmarked numbers belong to inactive results. Activity calls are given as the source filed them.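 How the source made its calls, unless noted: active means mean percent activation of the reporter above a cutoff set as the average over tested compounds plus their standard deviation; inactive means the rest.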

Oxysterols receptor LXR-beta (Homo sapiens), sequence (P55055 whole entry, looked up, the tested form may be a part): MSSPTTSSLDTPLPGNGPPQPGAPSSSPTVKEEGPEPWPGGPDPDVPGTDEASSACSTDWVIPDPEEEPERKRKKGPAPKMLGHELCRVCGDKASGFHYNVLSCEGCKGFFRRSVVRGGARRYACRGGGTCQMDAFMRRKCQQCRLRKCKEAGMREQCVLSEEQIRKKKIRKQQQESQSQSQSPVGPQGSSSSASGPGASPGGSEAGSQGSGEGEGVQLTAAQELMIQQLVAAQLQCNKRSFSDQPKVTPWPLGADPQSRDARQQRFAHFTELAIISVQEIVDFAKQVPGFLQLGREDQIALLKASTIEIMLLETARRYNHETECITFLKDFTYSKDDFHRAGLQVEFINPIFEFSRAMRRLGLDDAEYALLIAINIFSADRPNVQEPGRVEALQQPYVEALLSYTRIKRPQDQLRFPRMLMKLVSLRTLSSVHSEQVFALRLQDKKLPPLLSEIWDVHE

With `CNS(=O)(=O)c1ccc2c(c1)[nH]c(=S)n2C`, the inhibition in [1] and in experiment [2] was 10.3% throughout.

`CN(C(=O)c1cccc(NC(=O)Cc2cccc([N+](=O)[O-])c2)c1)C1CCCCC1`: the inhibition was -3.36% in experiment [3] and 1.83% in [4].

As for `O=C(c1cc(C(=O)N2CCN(c3ccc(F)cc3)CC2)cc([N+](=O)[O-])c1)N1CCN(c2ccc(F)cc2)CC1`, the values for the inhibition in experiment [3] and in experiment [4] were -2.78% and 46.7% (active), respectively.

On to `COc1ccc(-c2c(-c3cc(OC)cc(OC)c3)n(C)c3ccc(-c4ccn[nH]4)cc23)cc1`, for which the figures for the inhibition in [1] and in experiment [2] were 1.44% and -1.35%, respectively.

Consider `Cc1ccc(Nc2nc(CSc3nnc(-c4ccncc4)n3-c3ccccc3C)cs2)cc1`, for which the figures for the inhibition in experiment [3] and in experiment [4] were -8.65% and 11.9%, respectively.

As to `Cc1ccc(CNC(=O)Nc2nnc([C@H]3C[C@H](O)[C@@H](CO)O3)s2)cc1`, the inhibition is -1.25% in [3] and 11.2% in experiment [4].

On to `O=C(Nc1ccc(S(=O)(=O)N2CCOCC2)cc1)C1CCN(S(=O)(=O)c2ccc(Cl)cc2)CC1`, for which the inhibition in experiment [3] was 0.86%; in [4], 12.2%.

For `Cc1ccccc1OCC(=O)Nc1ccc(N2CCN(C(=O)C(C)C)CC2)c(Cl)c1`, the inhibition in [3] was -4.24%; in experiment [4] it was 10.5%.

With `c1ccc(Cc2ccc(OCCn3ccnc3)cc2)cc1`, the inhibition in [3] is -6.15%; in experiment [4], 9.96%.

Consider `O=C(Nc1ccc(S(=O)(=O)NCC2CCCO2)cc1)c1ccc(F)cc1` (stereo not drawn), for which the inhibition is 3.93% in [3] and 13.8% in [4].

For `CCOC(=O)C1(CCOc2ccccc2)CCN(Cc2cc(OC)cc(OC)c2)CC1`, the inhibition in experiment [3] is 6.8%; in [4], 9.24%.

Take `CCc1ccc(-c2nc(SCC(=O)NC3CCCC3)n[nH]2)cc1`: the inhibition in [3] was -22.9%; in experiment [4], 11.9%.

Regarding `Cc1cc2ccccc2n1CCNC(=O)COc1ccc2ccccc2c1`, the inhibition in experiment [1] is 8.77%; in [2], 2.99%; in experiment [5] it was 1.54%.

In the case of `O=C(O)c1cc([N+](=O)[O-])c(Nc2cccc3ccccc23)c([N+](=O)[O-])c1`, in [5], the inhibition was 39.9% (active).

As for `Cc1ccccc1CS(=O)(=O)Cc1ccc(C(=O)Nc2ccc(Cl)cc2)o1`, the inhibition in [3] is -1.58%; in experiment [4], 41.5% (active).

With `NC(N)=N/N=C/c1ccc(OCc2ccc(Cl)cc2Cl)cc1`, the inhibition in [5] is 46.2% (active).

For `CN(CCc1ccccc1)C(=O)c1cccc(NC(=O)Cc2cccc(NC(=O)C3CCCN(C(=O)CCc4ccccc4)C3)c2)c1` (stereo not drawn), the inhibition in experiment [3] was -3.76%; in experiment [4] it was 15.9%.

Regarding `COc1ccc(C(=O)NNc2cc(C)nc(NNC(=O)c3ccc(OC)cc3)n2)cc1`, the results for the inhibition in experiment [1] and in [2] were -5.67% and 5.09%, respectively.

As for `COC(=O)c1oc2ccc(Br)cc2c1NC(C)=O`, in experiment [5], the inhibition was -0.79%.

On to `COc1ccc(Br)cc1/C=N/Nc1ccc(S(=O)(=O)Nc2ccccc2C(=O)O)cc1[N+](=O)[O-]`, for which the inhibition in experiment [5] is 20.7%.

For `CC/C(=C(/c1ccccc1)c1ccc(OCC[N+](C)(C)C)cc1)c1ccccc1`, the inhibition in [5] is 36.6% (active).

In the case of `COc1cc(/C=C/C(=O)n2cnc3ccccc32)cc(OC)c1OC`, the inhibition in [3] is -14.2%; in [4], 16.1%.

Take `O=C(O)c1ccc(N/N=C/c2cn(-c3ccccc3)nc2-c2cccs2)cc1`: the activation in experiment [6] was 19.1% (active); in experiment [7], 0.89%.

As for `COc1ccccc1NC(=O)c1ccc(C)s1`, the activation was 0.6% in experiment [8] and 8.4% (active) in experiment [9].

Take `Nc1ccc2[nH]c(=S)sc2c1`: the activation in experiment [8] was 0.01%; in [9], 2.92%.

As for `CCc1cc2c(=O)c(-c3ccon3)c(N)oc2cc1OC`, the activation in experiment [8] is 0.84%; in experiment [9] it was 6.18% (active).

As for `COc1ccccc1OCc1nc2ccccc2s1`, the activation in [8] is 1.64%; in experiment [9], 17.7% (active).

On to `COc1ccc(-c2c3c(=O)n(C)c(=O)n(C)c3cn2-c2cccc(OC)c2)cc1`, for which the results for the activation in experiment [8] and in experiment [9] were -0.23% and 3.87%, respectively.

Turning to `Cn1ccnc1SCC(=O)Nc1ccc2c(c1)OCCO2`, the activation in experiment [8] was 0.85%; in [9] it was 2.69%.

As for `Cn1c(=O)c(C(=O)Nc2ncccn2)c(O)c2ccccc21`, the activation in experiment [8] was 0.73%; in experiment [9] it was 15.3% (active).

Consider `NNC(=O)C1CCCn2c1nc1sc3c(c1c2=O)CCCC3` (stereo not drawn), for which the activation in experiment [8] was -0.2%; in experiment [9], 4.24%.

Consider `CNc1nc(Nc2ccc(C)c(Cl)c2)nc(N)c1[N+](=O)[O-]`, for which the activation was 0.77% in experiment [8] and 10.9% (active) in experiment [9].

Consider `Cc1cccc(C(=O)N2CCc3c([nH]c4ccccc34)C2CC(C)C)n1` (stereo not drawn), for which the activation was 0.01% in experiment [8] and 6.29% (active) in [9].

Regarding `Cc1nc2cc(NC(=O)Nc3cccc(F)c3)ccc2n1C`, the values for the activation in [8] and in experiment [9] were 1.98% and 11.2% (active), respectively.

With `CCOc1ccc(C2c3[nH]c4ccccc4c3CCN2Cc2cn(CC)nc2C)cc1` (stereo not drawn), the activation was -0.18% in experiment [8] and 3.63% in experiment [9].

In the case of `CC(=O)N1C(=O)/C(=C2\SC(=S)N(NC(=O)c3ccc(O)cc3)C2=O)c2ccccc21`, the activation was -0.17% in experiment [8] and 1.25% in experiment [9].

With `N#Cc1c(NC(=O)C2CCCO2)sc2c1CCCCC2` (stereo not drawn), the activation in experiment [8] is 1.18%; in experiment [9], 6.65% (active).

As to `C(=N\Nc1ccc2ccccc2n1)/c1ccc2c(c1)OCO2`, the activation in experiment [8] was 1.28%; in [9] it was 4.85%.

Regarding `Cc1c(C=O)c2ccccc2n1CC(=O)O`, the activation was -0.12% in [8] and 1.56% in experiment [9].

On to `OC(COc1ccc2ccccc2c1)CN1CCOCC1` (stereo not drawn), for which the values for the activation in experiment [8] and in experiment [9] were 0.33% and 8.99% (active), respectively.

Regarding `Cc1ccc2nc(-c3ccccc3)c(CC3CCCCC3)n2c1`, the values for the activation in [8] and in [9] were 0.85% and 9.61% (active), respectively.
